# Measurements from PubChem BioAssay (NCATS).
# “And” between values parts separate entries of the source, which are not always exact repeats. Equal entries are not always repeated. Results filed as inconclusive are left out. Entries that show only a call come without a potency. The source made the active and inactive calls. Unless noted, the call rests on the fitted dose curve; in most records, active means well fitted curve in the direction sought with a large enough effect; inconclusive means small, poorly fitted or top-dose-only effect, or another doubt; inactive means no such curve, though single readings can be large; an effect the other way counts as inactive or inconclusive.
# Biological target: Muscarinic acetylcholine receptor M1 (Rattus norvegicus) (UniProt P08482)
# Sequence (P08482 whole entry, looked up): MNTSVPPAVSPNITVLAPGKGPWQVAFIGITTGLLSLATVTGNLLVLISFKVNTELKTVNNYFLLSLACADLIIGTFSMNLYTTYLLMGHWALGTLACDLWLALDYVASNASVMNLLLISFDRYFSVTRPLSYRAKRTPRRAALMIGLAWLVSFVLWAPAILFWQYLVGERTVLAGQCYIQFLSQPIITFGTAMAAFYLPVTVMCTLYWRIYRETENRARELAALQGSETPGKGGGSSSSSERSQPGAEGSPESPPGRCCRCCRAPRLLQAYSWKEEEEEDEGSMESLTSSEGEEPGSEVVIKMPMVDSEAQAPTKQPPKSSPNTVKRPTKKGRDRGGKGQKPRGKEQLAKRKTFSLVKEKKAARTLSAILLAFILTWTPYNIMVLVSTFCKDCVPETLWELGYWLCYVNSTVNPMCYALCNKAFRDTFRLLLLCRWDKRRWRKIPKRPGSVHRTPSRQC
# Test: qHTS Assay for Antagonists of Acetylcholine Muscarinic M1 Receptor: Kinetic Measurement of Intracellular Calcium Response (AID 943); further: nearly all actives have a fitted effect of over 75% in size; further: potency means the concentration at half of the fitted maximal effect
# Settings: M1-expressing cells, kinetic intracellular calcium fluorescence; series mostly up to 35.3 µM
# Outline: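 CHO cells stably expressing rat M1 were loaded with no-wash Fluo-4 dye for 1 h at 37C, pre-incubated 10 min with compound, then challenged with EC80 carbachol (100 nM final); kinetic calcium read 4 min, peak/basal ratio.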
row,Compound,Potency
1,CCCN(CCC)[C@@H]1CCc2ccc(O)cc2C1,5.01 µM (active) and 282 nM (active)
2,C#CCOC(=O)C1=CCCN(C)C1,inactive
3,C[C@@H]1O[C@H](C[N+](C)(C)C)C[C@H]1O,inactive
4,CC(=O)NCCc1c[nH]c2ccccc12,inactive
5,NC(=NCCC[C@H](N)C(=O)O)N[N+](=O)[O-],inactive
6,NCc1cc(=O)[nH]o1,inactive
7,c1ccc(CCCN2CCN(CCOC(c3ccccc3)c3ccccc3)CC2)cc1,891 nM (active)
8,Cn1cnc(CCN)c1,inactive
9,CNCCc1ccc(O)c(O)c1,inactive
10,CNCCc1c[nH]c2ccc(O)cc12,inactive

# Biological target: Muscarinic acetylcholine receptor M1 (Rattus norvegicus) (UniProt P08482)
# Test: qHTS Assay for Antagonists of Acetylcholine Muscarinic M1 Receptor: Measurement of IP-One Response (AID 944); further: nearly all actives have a fitted effect of over 75% in size; further: potency means the concentration at half of the fitted maximal effect
# Settings: CHO-M1 cells, IP-One HTRF, antagonist mode; series mostly up to 46.1 µM
# Outline: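 CHO cells expressing rat M1 receptor, recovered overnight, were pre-incubated 10 min with compound, then stimulated 30 min with carbachol at EC80 (200 nM) in LiCl-containing buffer, pH 7.4. IP1 accumulation was read by HTRF (620/665 nm).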
row,Compound,Potency
1,O=C(O)CC[N+](=O)[O-],inactive
2,Clc1cnc(Oc2ccc(Oc3ncc(Cl)cc3Cl)cc2)c(Cl)c1,inactive
3,c1ccc2sc(C3(N4CCCCC4)CCCCC3)cc2c1,inactive
4,CCCN(CCC)[C@@H]1CCc2ccc(O)cc2C1,5.01 µM (active) and 3.98 µM (active)
5,C#CCOC(=O)C1=CCCN(C)C1,inactive
6,CCCN1CCO[C@@H]2c3cc(O)ccc3OC[C@H]21,inactive
7,C[C@@H]1O[C@H](C[N+](C)(C)C)C[C@H]1O,inactive
8,CC(=O)NCCc1c[nH]c2ccccc12,inactive
9,NC(=NCCC[C@H](N)C(=O)O)N[N+](=O)[O-],inactive
10,O=C(O)Cc1cnc[nH]1,inactive
11,CCCN1CCC[C@H](c2cccc(O)c2)C1,inactive
12,CC1=NN=C(c2ccc(N)cc2)c2cc3c(cc2C1)OCO3,inactive
13,NCc1cc(=O)[nH]o1,inactive
14,c1ccc(CCCN2CCN(CCOC(c3ccccc3)c3ccccc3)CC2)cc1,8.91 µM (active)
15,CCCCc1ccc(C(=O)O)nc1,inactive
16,Cn1cnc(CCN)c1,inactive
17,CNCCc1ccc(O)c(O)c1,inactive
18,CNCCc1c[nH]c2ccc(O)cc12,inactive

# Biological target: Pyruvate kinase (Leishmania mexicana) (UniProt Q27686)
# Sequence (Q27686 2-499 E452W): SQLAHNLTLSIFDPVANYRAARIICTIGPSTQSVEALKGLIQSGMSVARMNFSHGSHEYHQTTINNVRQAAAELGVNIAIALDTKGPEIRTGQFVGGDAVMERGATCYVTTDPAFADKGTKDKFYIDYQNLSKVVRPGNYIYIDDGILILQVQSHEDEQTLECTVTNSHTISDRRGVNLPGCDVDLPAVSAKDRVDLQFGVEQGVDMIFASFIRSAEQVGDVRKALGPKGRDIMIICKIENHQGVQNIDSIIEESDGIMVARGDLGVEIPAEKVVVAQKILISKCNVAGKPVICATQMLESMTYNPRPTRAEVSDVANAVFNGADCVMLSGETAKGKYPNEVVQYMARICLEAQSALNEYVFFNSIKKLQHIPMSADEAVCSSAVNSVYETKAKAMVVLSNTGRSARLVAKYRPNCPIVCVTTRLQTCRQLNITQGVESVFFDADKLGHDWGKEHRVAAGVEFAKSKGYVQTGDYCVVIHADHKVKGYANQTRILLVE
# Test: qHTS Validation Assay for Inhibitors of Leishmania Mexicana Pyruvate Kinase (AID 945)
# Settings: purified L. mexicana pyruvate kinase, enzyme activity, E451W mutant enzyme; series mostly up to 57.5 µM
# Outline: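 Luminescent ATP detection (PKLight) after a 1 h room-temperature reaction of 0.2 nM LmPYK E451W mutant with 0.5 mM PEP and 0.1 mM ADP at pH 7.2. Activity is normalized to DMSO-only control wells.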
row,Compound,outcome
1,O=C(O)CC[N+](=O)[O-],inactive
2,C[C@]12N[C@H](Cc3ccccc31)c1ccccc12,inactive
3,Clc1cnc(Oc2ccc(Oc3ncc(Cl)cc3Cl)cc2)c(Cl)c1,inactive
4,c1ccc2sc(C3(N4CCCCC4)CCCCC3)cc2c1,inactive
5,CCCN(CCC)[C@@H]1CCc2ccc(O)cc2C1,inactive
6,NCCc1c[nH]c2ccc(O)cc12,inactive
7,CC(C)Oc1cccnc1N(C)C1CCN(Cc2ccccc2)CC1,inactive
8,C#CCOC(=O)C1=CCCN(C)C1,inactive
9,CCCN1CCO[C@@H]2c3cc(O)ccc3OC[C@H]21,inactive
10,C[C@@H]1O[C@H](C[N+](C)(C)C)C[C@H]1O,inactive
11,CC(=O)NCCc1c[nH]c2ccccc12,inactive
12,NC(=NCCC[C@H](N)C(=O)O)N[N+](=O)[O-],inactive
13,O=C(O)Cc1cnc[nH]1,inactive
14,CCCN1CCC[C@H](c2cccc(O)c2)C1,inactive
15,CC1=NN=C(c2ccc(N)cc2)c2cc3c(cc2C1)OCO3,inactive
16,S=C(NC1CCCCC1)N1CCC(c2cnc[nH]2)CC1,inactive
17,NCc1cc(=O)[nH]o1,inactive
18,c1ccc(CCCN2CCN(CCOC(c3ccccc3)c3ccccc3)CC2)cc1,inactive
19,CCCCc1ccc(C(=O)O)nc1,inactive
20,Cn1cnc(CCN)c1,inactive
21,CNCCc1ccc(O)c(O)c1,inactive
22,CNCCc1c[nH]c2ccc(O)cc12,inactive

# Biological target: Pyruvate kinase PKM (Homo sapiens) (UniProt P14618)
# Sequence (P14618 whole entry, looked up): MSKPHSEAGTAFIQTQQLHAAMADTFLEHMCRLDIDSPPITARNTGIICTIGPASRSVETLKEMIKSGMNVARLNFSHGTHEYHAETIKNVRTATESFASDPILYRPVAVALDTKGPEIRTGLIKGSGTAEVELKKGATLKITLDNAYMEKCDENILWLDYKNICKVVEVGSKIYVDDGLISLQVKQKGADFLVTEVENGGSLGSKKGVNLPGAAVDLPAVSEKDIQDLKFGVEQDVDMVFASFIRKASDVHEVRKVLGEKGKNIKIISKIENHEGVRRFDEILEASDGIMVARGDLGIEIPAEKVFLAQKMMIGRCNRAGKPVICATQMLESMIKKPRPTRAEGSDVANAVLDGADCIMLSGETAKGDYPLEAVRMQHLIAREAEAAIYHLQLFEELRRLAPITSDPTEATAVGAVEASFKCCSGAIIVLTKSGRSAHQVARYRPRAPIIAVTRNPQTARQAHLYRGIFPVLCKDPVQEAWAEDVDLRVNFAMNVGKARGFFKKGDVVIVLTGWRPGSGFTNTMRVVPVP
# Test: qHTS Assay for Activators of Human Muscle Pyruvate Kinase (AID 954; active means well fitted curve in the direction sought with a large enough effect, not every such curve was filed as active)
# Settings: purified human muscle pyruvate kinase, luciferase-coupled luminescence, 1 h; series mostly up to 57.5 µM
# Outline: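 Enzyme was run at intermediate activity so both inhibitors and activators could be detected. ATP formed from ADP and PEP by 0.1 nM human PKM2 during a 1 h room-temperature incubation was quantified by coupled luciferase luminescence.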
row,Compound,outcome
1,O=C(O)CC[N+](=O)[O-],inactive
2,C[C@]12N[C@H](Cc3ccccc31)c1ccccc12,inactive
3,Clc1cnc(Oc2ccc(Oc3ncc(Cl)cc3Cl)cc2)c(Cl)c1,inactive
4,c1ccc2sc(C3(N4CCCCC4)CCCCC3)cc2c1,inactive
5,CCCN(CCC)[C@@H]1CCc2ccc(O)cc2C1,inactive
6,NCCc1c[nH]c2ccc(O)cc12,inactive
7,CC(C)Oc1cccnc1N(C)C1CCN(Cc2ccccc2)CC1,inactive
8,C#CCOC(=O)C1=CCCN(C)C1,inactive
9,CCCN1CCO[C@@H]2c3cc(O)ccc3OC[C@H]21,inactive
10,C[C@@H]1O[C@H](C[N+](C)(C)C)C[C@H]1O,inactive
11,CC(=O)NCCc1c[nH]c2ccccc12,inactive
12,NC(=NCCC[C@H](N)C(=O)O)N[N+](=O)[O-],inactive
13,O=C(O)Cc1cnc[nH]1,inactive
14,CCCN1CCC[C@H](c2cccc(O)c2)C1,inactive
15,CC1=NN=C(c2ccc(N)cc2)c2cc3c(cc2C1)OCO3,inactive
16,S=C(NC1CCCCC1)N1CCC(c2cnc[nH]2)CC1,inactive
17,NCc1cc(=O)[nH]o1,inactive
18,c1ccc(CCCN2CCN(CCOC(c3ccccc3)c3ccccc3)CC2)cc1,inactive
19,CCCCc1ccc(C(=O)O)nc1,inactive
20,Cn1cnc(CCN)c1,inactive
21,CNCCc1ccc(O)c(O)c1,inactive
22,CNCCc1c[nH]c2ccc(O)cc12,inactive

# Biological target: Alpha-galactosidase (Coffea arabica) (UniProt Q42656)
# Sequence (Q42656 whole entry, looked up): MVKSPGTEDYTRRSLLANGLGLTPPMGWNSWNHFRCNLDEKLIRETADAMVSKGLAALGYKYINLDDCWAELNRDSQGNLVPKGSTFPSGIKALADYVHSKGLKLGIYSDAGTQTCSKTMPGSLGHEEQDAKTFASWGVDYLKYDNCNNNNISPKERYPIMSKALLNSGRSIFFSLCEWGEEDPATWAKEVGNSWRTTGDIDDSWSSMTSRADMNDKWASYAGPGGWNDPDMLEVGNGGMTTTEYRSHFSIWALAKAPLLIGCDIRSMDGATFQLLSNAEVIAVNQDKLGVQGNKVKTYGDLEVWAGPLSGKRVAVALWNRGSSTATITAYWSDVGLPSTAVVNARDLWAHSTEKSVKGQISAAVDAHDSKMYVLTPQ
# Test: Counterscreen for Glucocerebrosidase Inhibitors: qHTS Assay for Coffee Bean alpha-Galactosidase at pH 4.5 (AID 957)
# Settings: purified coffee bean alpha-galactosidase, fluorogenic substrate; series mostly up to 76.9 µM
# Outline: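 Green coffee bean enzyme (2 nM final) was incubated with compounds (0.7 nM to 77 uM) and 4-methylumbelliferyl alpha-D-galactopyranoside (80 uM final) in 50 mM citric acid, 0.005% Tween-20, pH 4.5, 20 min at room temperature; AC50 from Hill fits.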
row,Compound,outcome
1,CCn1cc(C(=O)O)c(=O)c2cc3c(cc21)OCO3,inactive
2,CC(=O)Oc1ccccc1C(=O)O,inactive
3,C[N+](C)(C)CC(=O)O,inactive
4,O=C(O)CC[N+](=O)[O-],inactive
5,CCc1c(C)[nH]c2c1C(=O)C(CN1CCOCC1)CC2 (stereo not drawn),inactive
6,C[C@]12N[C@H](Cc3ccccc31)c1ccccc12,inactive
7,Clc1cnc(Oc2ccc(Oc3ncc(Cl)cc3Cl)cc2)c(Cl)c1,inactive
8,c1ccc2sc(C3(N4CCCCC4)CCCCC3)cc2c1,inactive
9,CCCN(CCC)[C@@H]1CCc2ccc(O)cc2C1,inactive
10,NCCc1c[nH]c2ccc(O)cc12,inactive
11,CC(C)Oc1cccnc1N(C)C1CCN(Cc2ccccc2)CC1,inactive
12,C#CCOC(=O)C1=CCCN(C)C1,inactive
13,CCCN1CCO[C@@H]2c3cc(O)ccc3OC[C@H]21,inactive
14,C[C@@H]1O[C@H](C[N+](C)(C)C)C[C@H]1O,inactive
15,CC(=O)NCCc1c[nH]c2ccccc12,inactive
16,Cc1cccc(C#Cc2ccccc2)n1,inactive
17,NC(=NCCC[C@H](N)C(=O)O)N[N+](=O)[O-],inactive
18,O=C(O)Cc1cnc[nH]1,inactive

row,Compound,outcome
1,CCCN1CCC[C@H](c2cccc(O)c2)C1,inactive
2,CC1=NN=C(c2ccc(N)cc2)c2cc3c(cc2C1)OCO3,inactive
3,S=C(NC1CCCCC1)N1CCC(c2cnc[nH]2)CC1,inactive
4,CCN(CC)CCNC(=O)c1ccc(NC(C)=O)cc1,inactive
5,CCOC(=O)C1=C[C@@]2(CC)CCCN3CCc4c(n1c1ccccc41)[C@H]32,inactive
6,CC#C[C@]1(O)CC[C@H]2[C@@H]3CCC4=CC(=O)CCC4=C3[C@H](c3ccc(N(C)C)cc3)C[C@@]21C,inactive
7,CCN1CCc2nc(N)oc2CC1,inactive
8,CC(C)c1ccc2c(c1)c(SC(C)(C)C)c(CC(C)(C)C(=O)O)n2Cc1ccc(Cl)cc1,inactive
9,NCc1cc(=O)[nH]o1,inactive
10,c1ccc(CCCN2CCN(CCOC(c3ccccc3)c3ccccc3)CC2)cc1,inactive
11,CCCCc1ccc(C(=O)O)nc1,inactive
12,CS(=O)(=O)Nc1ccc([N+](=O)[O-])cc1Oc1ccccc1,inactive
13,Cn1cnc(CCN)c1,inactive
14,C[C@]12C[C@H](O)[C@H]3[C@@H](CCC4=CC(=O)CC[C@@]43C)[C@@H]1CC[C@@H]2C(=O)CO,inactive
15,NCCS,inactive
16,CNCCc1ccc(O)c(O)c1,inactive
17,CC(C)(Sc1ccc(CCN(CCCCC2CCCCC2)C(=O)NC2CCCCC2)cc1)C(=O)O,inactive
18,CNCCc1c[nH]c2ccc(O)cc12,inactive
